# Experimental data from ChEMBL document CHEMBL1857833, “Screening and optimization of specific chemical series against human African Trypanosomiasis (HAT)”.
# Hit rate of the full screen: of about 4,400 compounds, about 390 (8.9%) showed an effect of 50% or more. Only a selection was taken, and strong results are over-represented in it overall.
# Test system: Trypanosoma brucei
# Experiment: DNDI: Inhibition of Human African Trypanosomiasis, SBRI 427, in vitro at 2 ug.mL-1
# Format: functional
row,SMILES,% inhibition
1,CCOc1ccccc1CN/C(=N\O)c1cccnc1Oc1ccc2oc3ccccc3c2c1,14%
2,COc1ccc(Oc2nc(C)ccc2/C(=N/O)NCCN(C)C)cc1,0%
3,Cc1ccccc1CN/C(=N\O)c1cccnc1Oc1ccc(C(C)C)cc1,99%
4,Cc1ccccc1CN/C(=N\O)c1ccnc(Oc2ccc(F)c(Cl)c2)c1,14%
5,CCC(C)(C)N/C(=N\O)c1ccc(C)nc1Oc1cccc(F)c1,13%
6,COc1cccc(-c2nc(CN3CCOCC3)co2)c1,35%
7,COCCN/C(=N\O)c1cccnc1Oc1ccc(OC)cc1,8%
8,O/N=C(\NCc1ccncc1)c1ccnc(Oc2ccc(Cl)cc2)c1,20%
9,Cc1ccc(/C(=N/O)NC2CCCC2)c(Oc2ccc3oc4ccccc4c3c2)n1,99%
10,COc1ccc(Oc2nc(C)ccc2/C(=N/O)NCC2CC2)cc1,24%
11,Cc1ccc(Oc2nc(C)ccc2/C(=N/O)NCc2c(F)cccc2F)cc1,13%
12,CCN(CC)CCNCc1coc(-c2cccc(C)c2)n1,26%
13,CC1CC(N/C(=N\O)c2cccnc2OCC(C)(C)C)CC(C)(C)C1 (stereo not given),44%
14,CCCN(CC1CC1)/C(=N\O)c1ccc(C)nc1Oc1ccc(OC)cc1,30%
15,Cc1ccc(/C(=N/O)N2CCCCCC2)c(OCc2ccccn2)n1,28%
16,COc1ccc(Oc2cc(/C(=N/O)NCC(C)(C)C)ccn2)cc1,92%
17,Cc1ccc(/C(=N/O)NCC2CCCCC2)c(Oc2cc(Cl)ccc2Cl)n1,51%
18,COc1ccc(Oc2ncccc2/C(=N/O)NCc2ccc(C)o2)cc1,5%
19,COc1cc(-c2nc(Cn3ccnc3C)co2)cc(OC)c1OC,-1%
20,COCCN/C(=N\O)c1ccnc(Oc2ccc(OC)cc2)c1,41%
21,CC(C)c1nccn1Cc1coc(-c2ccc(OC(F)(F)F)cc2)n1,56%
22,O/N=C(\NCc1cc(F)ccc1F)c1ccc(Oc2ccc3ccccc3c2)nc1,31%

row,SMILES,% inhibition
1,Cc1cc(C)cc(CN/C(=N\O)c2cccnc2Oc2ccc(C)c3c2CCC3)c1,69%
2,CCOc1ccccc1-c1nc(CN(CCOC)C(C)C)co1,1%
3,O=c1c(Cl)cn(Cc2coc(-c3ccc(C(F)(F)F)cc3)n2)cc1Cl,-5%
4,O/N=C(/c1ccc(Oc2ccc(Cl)cc2)nc1)N1CCC2CCCCC2C1 (stereo not given),99%
5,O/N=C(\NC1CCc2ccccc21)c1ccc(Oc2ccc(-n3ccnc3)cc2)nc1 (stereo not given),-1%
6,c1ccc2c(-c3nc(CNCc4ccncc4)co3)cccc2c1,6%
7,CC1CC(C)CN(/C(=N\O)c2ccc(Oc3ccc4ccccc4c3)nc2)C1 (stereo not given),-15%
8,Cc1ccc(-c2nc(CN(Cc3ccccn3)Cc3ccccn3)co2)cc1,83%
9,Cc1ccc(Oc2ncccc2/C(=N/O)NCc2cccnc2)c2c1CCC2,6%
10,Cc1ccc(/C(=N/O)NCCC2CCCN2C)c(Oc2ccc3oc4ccccc4c3c2)n1 (stereo not given),13%
11,CCOc1cccc(-c2nc(CN3CCN(c4ccccc4)CC3)co2)c1,17%
12,Cc1cc(C)cc(Oc2ccc(/C(=N/O)N3CCCCC3)cn2)c1,6%
13,C=CCN(Cc1coc(-c2ccc(C)cc2)n1)C1CCCC1,16%
14,O/N=C(\NCC1CCCO1)c1ccc(Oc2ccc(-n3ccnc3)cc2)nc1 (stereo not given),32%
15,Brc1ccc(-c2nc(CNCCCn3ccnc3)co2)cc1,56%
16,Cc1cccc(Oc2nc(C)ccc2/C(=N/O)NCC(C)(C)C)c1,100%
17,Cc1ccc(/C(=N/O)N(C)C2CCCCC2)c(Oc2cccc(F)c2)n1,10%
18,c1csc(-c2nc(CNCCN3CCOCC3)co2)c1,-8%
19,COc1ccc(-c2nc(CNCCc3ccccc3OC)co2)cc1,-4%
20,CCOc1ccc(-c2nc(CNCCCN(C)c3ccccc3)co2)cc1,42%
21,CC1CCC(N/C(=N\O)c2cccnc2Oc2ccc(-n3cncn3)cc2)CC1 (stereo not given),98%
22,Cc1cc(C)cc(CN/C(=N\O)c2cccnc2Oc2c(F)c(F)cc(F)c2F)c1,-3%

row,SMILES,% inhibition
1,CSc1ccccc1Oc1ncccc1/C(=N/O)NCCN1CCCC1,22%
2,COc1ccc(CN/C(=N\O)c2cccnc2Oc2ccc3c(c2)CCCC3)cc1,8%
3,Brc1ccc(-c2nc(CNC34C[C@H]5C[C@@H](C3)C[C@@H](C4)C5)co2)cc1,62%
4,Cc1ccc(-c2nc(Cn3ccnc3C(C)C)co2)cc1,39%
5,COCC(C)N/C(=N\O)c1cccnc1Oc1ccc(F)cc1 (stereo not given),13%
6,Clc1ccccc1-c1nc(CNCCc2ccccc2)co1,-15%
7,COc1ccc(-c2nc(CN3CCCCC3)co2)cc1,4%
8,CC(C)CN/C(=N\O)c1cccnc1Oc1ccccc1,17%
9,Cc1ccc(/C(=N/O)N2c3ccccc3CCC2C)c(Oc2ccc3oc4ccccc4c3c2)n1 (stereo not given),-9%
10,COCCN/C(=N\O)c1cccnc1Oc1cccc(C(F)(F)F)c1,1%
11,Cc1ccccc1-c1nc(CNCc2ccccn2)co1,15%
12,COc1ccc(OC)c(NCc2coc(-c3ccco3)n2)c1,-5%
13,CCOc1cccc(-c2nc(CNCCN3CCCC3)co2)c1,-12%
14,Cc1ccc(/C(=N/O)N2CCN(c3ccc(F)cc3)CC2)c(OCc2ccccc2F)n1,7%
15,CCCCN(CCC#N)Cc1coc(-c2ccc(C)cc2)n1,-2%
16,Cc1ccc(/C(N)=N/O)c(Oc2ccc(F)c(Cl)c2)n1,20%
17,COc1ccc(Oc2ncccc2/C(=N/O)N2CCN(C3CCCC3)CC2)cc1,-12%
18,CSc1ccc(Oc2nc(C)ccc2/C(=N/O)N(C)c2ccccc2)cc1C,5%
19,COc1ccc(NCc2coc(-c3ccc(F)cc3)n2)cc1,-3%
20,O/N=C(/c1cccnc1OCc1ccccc1F)N1CCN(c2ccc(F)cc2)CC1,-19%
21,Brc1ccccc1-c1nc(CNC2CCCCCC2)co1,-20%
22,Cc1ccc(N(C)Cc2coc(-c3cccc4ccccc34)n2)cc1,6%

row,SMILES,% inhibition
1,Cc1cc(C)cc(CN/C(=N\O)c2cccnc2Oc2c(F)cccc2F)c1,100%
2,CC1CCCCN1CCCNCc1coc(-c2cccc3ccccc23)n1 (stereo not given),86%
3,CN1CCCC1CCN/C(=N\O)c1cccnc1Oc1cccc(C(F)(F)F)c1 (stereo not given),3%
4,CCCC(CCC)NCc1coc(-c2ccccc2OCC)n1,98%
5,C=CCN1CCN(/C(=N\O)c2ccc(C)nc2OCc2cccc(F)c2)CC1,3%
6,CCOc1ccc(-c2nc(Cn3nc(N)cc3-c3ccccc3)co2)cc1,-17%
7,CSc1ccc(Oc2nc(C)ccc2/C(=N/O)n2nc(C)cc2C)cc1C,16%
8,O/N=C(\NCC1CCCO1)c1cccnc1OCC1CCCCC1 (stereo not given),5%
9,Cc1ccc(-c2nc(CNc3cc(C)nn3-c3ccccc3)co2)cc1,10%
10,CCOc1ccccc1CN/C(=N\O)c1cccnc1Oc1ccc(C)c2c1CCC2,100%
11,COc1ccc(-c2nc(CNCc3c(OC)cccc3OC)co2)cc1,17%
12,CC1CCC(N/C(=N\O)c2ccnc(Oc3ccc(F)c(Cl)c3)c2)CC1 (stereo not given),42%
13,CC1CN(Cc2coc(-c3ccc(Cl)cc3Cl)n2)CC(C)O1 (stereo not given),14%
14,O/N=C(\NC1CC1)c1ccc(Oc2ccc3oc4ccccc4c3c2)nc1,82%
15,CCc1ccc(Oc2ccc(/C(=N/O)NCc3c(F)cccc3F)cn2)cc1,22%
16,CCOc1ccccc1-c1nc(CN2CCN(c3cccc(OC)c3)CC2)co1,-3%
17,COc1ccccc1CN/C(=N\O)c1ccc(C)nc1Oc1ccc(C)cc1C,40%
18,COCC(C)N/C(=N\O)c1ccc(C)nc1Oc1ccc(SC)c(C)c1 (stereo not given),-10%
19,Cc1ccc([C@@H](C)NCc2coc(-c3ccc(Cl)cc3Cl)n2)cc1,14%
20,Cc1cccc(Oc2ccc(/C(=N/O)NC3CCC(C)CC3)cn2)c1 (stereo not given),59%
21,COc1cc(C)ccc1Oc1nc(C)ccc1/C(=N/O)Nc1ccccc1,-6%
22,CCOc1ccc(Oc2cc(/C(=N/O)N3CCC4CCCCC4C3)ccn2)cc1 (stereo not given),16%

row,SMILES,% inhibition
1,CC(C)c1cccc(Oc2cc(/C(=N/O)N3CCC=N3)ccn2)c1,53%
2,CC(C)(C)COc1ncccc1/C(=N/O)NCC1CCCO1 (stereo not given),4%
3,CCCN/C(=N\O)c1ccc(C)nc1Oc1ccc(SC)c(C)c1,11%
4,CCN(Cc1ccncc1)Cc1coc(-c2cccc3ccccc23)n1,27%
5,Brc1ccc(-c2nc(CNC3CCN(Cc4ccccc4)C3)co2)cc1 (stereo not given),2%
6,Cc1ccc(Oc2ncccc2/C(=N/O)NCc2cccs2)c2c1CCC2,99%
7,CN(CCc1ccccn1)Cc1coc(-c2ccc(Cl)cc2Cl)n1,-26%
8,CC(C)COc1ncccc1/C(=N/O)N1C(C)CCCC1C (stereo not given),6%
9,CSCCN/C(=N\O)c1cccnc1OCC(C)C,-5%
10,Cc1ccc(/C(=N/O)NCc2cc(F)cc(F)c2)c(OCc2cccc(F)c2)n1,-12%
11,COc1cc(-c2nc(Cn3cnc(C)c3)co2)cc(OC)c1OC,-15%
12,O/N=C(\NCc1ccccc1)c1cccnc1Oc1cc(Cl)ccc1Cl,100%
13,CCOc1ccc(Oc2cc(/C(=N/O)NCC(C)(C)C)ccn2)cc1,43%
14,CCOc1ccccc1CN/C(=N\O)c1ccc(C)nc1Oc1cc(Cl)ccc1Cl,26%
15,CSc1ccc(Oc2ccc(/C(=N/O)NCc3ccccc3C)cn2)cc1,-7%
16,CC(C)c1ccc(Oc2ncccc2/C(=N/O)N2CCC=N2)cc1,-4%
17,CCCN(Cc1coc(-c2cccc(C)c2)n1)c1ccccc1,7%
18,COc1cccc(-c2nc(CN3CCCCC3)co2)c1,12%
19,O/N=C(\NCc1c(F)cccc1F)c1cccnc1OCc1ccccc1,23%
20,CC1(C)[C@H]2CC[C@@H](CNCc3coc(-c4cccc(F)c4)n3)[C@@H]1C2,42%
21,CCOC(=O)C1CCCCN1Cc1coc(-c2ccccc2Br)n1 (stereo not given),-3%
22,COc1cc(-c2nc(CN3CCCc4ccccc43)co2)cc(OC)c1OC,6%
